This is an account of results in PMC5540273 (PLoS ONE, 2017).

SMILES strings stand for the structures. Bounds are passed on as bounds.
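Also: kd values determined as follow-up on hits from a single-replicate KINOMEscan panel screen.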

In the first assay the test system is CHEK2.
Consider `CNc1cc(-c2ccc3c(N)n[nH]c3c2)nc(N)n1` [GSK2224810], for which the Kd was determined as 2000 nM. This lies in the single-digit micromolar range.
Same read-out and setting: in the case of `CC(C)c1cc(-c2ccc3c(N)n[nH]c3c2)nc(N)n1` [GSK2250882] it was 320 nM; in that of `COc1ccc(Nc2nccc(NCCNC(=O)Nc3cc(C)ccc3C)n2)cc1` [GSK1379899], greater than 10000 nM.

A further assay deals with CIT.
The molecule `Cc1ccc(NC(=O)Nc2ccccc2F)cc1-c1ccc(C(=O)Nc2ccncc2)cc1` [GSK1398477] displayed a dissociation constant (Kd) of 570 nM.
`Cc1cccc2c(-c3ccncn3)c(-c3ccc(F)cc3)nn12` [GW515532] returned a Kd of 2500 nM.
On the same count and under the same terms, with `CC[C@@H]1CO[C@H](C(=O)Nc2ccccc2)CN1c1cc(-c2ccc3c(N)n[nH]c3c2)nc(NC)n1` [GSK2376236] the figure was 200 nM; with `Fc1ccc(-c2nc[nH]c2-c2ccncc2)cc1` [SB-217360], 310 nM.
Still for that read-out and setting: with `Nc1nccc(-c2c(-c3ccc(F)cc3)ncn2C2CCN(Cc3ccccc3)CC2)n1` [SB-219980] the figure was 130 nM.
Same read-out and setting: with `Fc1ccc(-c2nc3n(c2-c2ccncc2)CCS3)cc1` [GI98581] the figure was 760 nM; with `Fc1ccc(-c2nn3cccc(F)c3c2-c2ccncc2)cc1` [GW475620], 310 nM.
As to `COc1cccc(NC(=O)Nc2ccc(C)c(-c3ccc(C(=O)Nc4ccncc4)cc3)c2)c1` [GSK1398474], the Kd amounted to 280 nM.
Turning to `CNc1nc(-c2ccc3c(N)n[nH]c3c2)cc(N2C[C@@H](C(=O)Nc3ccccc3)CC[C@H]2C)n1` [GSK2298859], the Kd came out at 500 nM.
Still for that read-out and setting: with `Cl.Cl.Cl.N#Cc1ccc(CCNc2nccc(-c3cccc(CN4CCNCC4)c3)n2)cc1` [GSK2137462] the figure was 8600 nM; with `Cc1ccc(NC(=O)Nc2ccc(Cl)cc2)cc1-c1ccc(C(=O)Nc2ccncc2)cc1` [GSK1398472], 430 nM; with `Cc1ccc(NC(=O)Nc2ccccc2)cc1-c1ccc(C(=O)Nc2ccncc2)cc1` [GSK1398471], 540 nM.
